Data as given in PubChem BioAssay (Tox21).
Records with an inconclusive call do not appear. Activity calls are given as the source filed them. Unless noted, the call rests on the fitted dose curve; in most records, active means well fitted curve in the direction sought with a large enough effect in the repeat runs; inconclusive means weak or mixed curves; inactive means no such curve, though single readings can be large; an effect the other way counts as inactive or inconclusive.

Key:
[1] = target: Retinoic acid receptor RXR-alpha (Homo sapiens) (UniProt P19793); assay: qHTS assay to identify small molecule agonists of the RXR signaling pathway (AID 1159527; calls by dose curve; further: nearly all actives have a fitted effect of over 35% in size)
How it was run: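 Beta-lactamase reporter assay, agonist format. Engineered HEK 293T line, charcoal-stripped FBS at 2%, overnight (16 hr) exposure, fluorescence at 460 and 530 nm after 405 nm excitation.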

[2] = qHTS assay to identify small molecule agonists of the RXR signaling pathway - cell viability counter screen (AID 1159529);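 further: HEK 293T cells carrying an RXR-alpha UAS beta-lactamase reporter; series mostly up to about 77 µM; nearly all actives have a fitted effect of over 50% in size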
How it was run: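 Same-well viability check after the LiveBLAzer FRET read: CellTiter-Glo added, luminescence measured after 30 min at room temperature. Reporter HEK 293T cells had been treated with compounds for 16 hr following a 5 hr preincubation.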

[3] = qHTS assay to identify small molecule antagonists of the retinoid acid receptor (RAR) signaling pathway - cell viability counter screen (AID 1159551); further: nearly all actives have a fitted effect of over 35% in size
How it was run: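 Measured by luminescent ATP detection, viability reflects C3RL4 cells treated 6 h at 37 C with test chemicals in the presence of 1 uM (final) retinol.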

[4] = qHTS assay to identify small molecule antagonists of the retinoic acid receptor (RAR) signaling pathway (AID 1159552; further: nearly all actives have a fitted effect of over 50% in size)
How it was run: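 Readout: luciferase luminescence, 30 min post-reagent at RT. Setup: C3RL4 RARE reporter cells, compounds plus retinol 1 uM final, 6 hr incubation at 37 C and 5% CO2.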

[5] = qHTS assay to identify small molecule agonists of the retinoic acid receptor (RAR) signaling pathway (AID 1159553)
How it was run: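 6 hr compound exposure (DMSO vehicle) of overnight-plated C3RL4 RARE-luc cells at 37 C; luminescence quantified after 30 min RT with luciferase reagent.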

[6] = qHTS assay to identify small molecule antagonists of the estrogen related receptor (ERR) signaling pathway from Tox21 library - cell viability counter screen (AID 1224834); further: nearly all actives have a fitted effect of over 30% in size
How it was run: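 Seeded ERR cells were rested 6 h at 37 C/5% CO2 before compounds, positive and negative controls or DMSO were added. Incubation continued for 17.5 h, and viability was then quantified by CellTiter-Fluor fluorescence.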

[7] = target: Luciferin 4-monooxygenase (Photinus pyralis) (UniProt P08659); assay: qHTS assay to identify small molecule inhibitors of firefly luciferase (AID 1224835); further: series mostly up to about 120 µM; nearly all actives have a fitted effect of over 25% in size
How it was run: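 Biochemical qHTS: compounds run as interplate titrations against purified firefly enzyme, with D-luciferin and ATP each at its KM concentration. Light output recorded by CCD imaging.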

[8] = qHTS assay to identify small molecule agonists of the constitutive androstane receptor (CAR) signaling pathway - cell viability counter screen (AID 1224836); further: series mostly up to about 92 µM; nearly all actives have a fitted effect of over 45% in size
How it was run: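 Compound titrations (15 concentrations) went onto HepG2-CYP2B6-hCAR cells 4 h after seeding, alongside PK11195 at a final 0.75 uM; a 23 h, 37 C/5% CO2 incubation preceded CellTiter-Fluor viability measurement.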

[9] = qHTS assay to identify small molecule antagonists of the constitutive androstane receptor (CAR) signaling pathway - cell viability counter screen (AID 1224837); further: series mostly up to about 92 µM; nearly all actives have a fitted effect of over 45% in size
How it was run: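 To flag cytotoxic false antagonists, HepG2 hCAR/CYP2B6-2.2kb cells were treated 23 hr with 15-concentration compound series and 50 nM CITCO at 37 C/5% CO2; CellTiter-Fluor fluorescence was the measured end point.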

[10] = target: Nuclear receptor subfamily 1 group I member 3 (Homo sapiens) (UniProt Q14994); assay: qHTS assay to identify small molecule antagonists of the constitutive androstane receptor (CAR) signaling pathway (AID 1224838);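 further: HepG2 cells stably expressing hCAR with CYP2B6 luciferase reporter stimulated by CITCO; nearly all actives have a fitted effect of over 40% in size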
How it was run: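 Human hepatoma HepG2 cells expressing hCAR and a CYP2B6 promoter (2.2 kb) luciferase construct; compound titration (15 points) with 50 nM CITCO final, 24 h at 37 C/5% CO2; luminescence via ONE-Glo after 30 min at room temperature.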

[11] = qHTS assay to identify small molecule antagonists of the estrogen related receptor signaling pathway with the pleiotropic PPARgamma coactivator (PGC) from Tox21 10K library - cell viability counter screen (AID 1224840; active means well fitted cell-killing curve with a large enough effect in the repeat runs, not every such curve was filed as active; further: nearly all actives have a fitted effect of over 40% in size)
How it was run: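 Seeded PGC/ERR cells (2,000/well, 6 h, 37 C/5% CO2) get compound by pin tool; 17.5 h incubation at 37 C; CellTiter-Fluor added, 30 min, fluorescence measured.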

[12] = target: Thyrotropin receptor (Homo sapiens) (UniProt P16473); assay: qHTS assay to identify small molecule agonists of the thyroid stimulating hormone receptor (TSHR) signaling pathway (AID 1224843; calls by dose curve; further: nearly all actives have a fitted effect of over 45% in size)
How it was run: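 HEK293/TSHR, 800 cells/well; cpd 30 min RT; add cAMP-d2 + anti-cAMP-cryptate, 1 h RT; fluorescence read on plate reader. 15-pt titration, n=3.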

[13] = qHTS assay to identify small molecule agonists of H2AX (AID 1224845; active means well fitted activation curve with a large enough effect in the signal ratio in the repeat runs, not every such curve was filed as active; the % refers to the signal ratio)
How it was run: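 Wild-type CHO-K1 cells, plated overnight, exposed 3hr at 37C to 15 concentrations (0.76% DMSO final). Lysed, then HTRF anti-pH2AX (S139) cryptate and anti-H2AX-d2 antibodies, 24 hr room temperature; 665/620 nm emission read.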

[14] = qHTS assay to identify small molecule agonists of the hypoxia (HIF-1) signaling pathway (AID 1224846; active means well fitted activation curve with a large enough effect in the signal ratio in the repeat runs, not every such curve was filed as active; the % refers to the signal ratio)
How it was run: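 Reporter induction in HRE-bla ME-180 cells is taken as agonism: cells sit 5 hrs after plating, receive compounds or DMSO only, incubate 17 hrs at 37C under 5% CO2, and are loaded with CCF4-AM for beta-lactamase FRET measurement.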

[15] = qHTS assay to identify small molecule agonists of H2AX - cell viability counter screen (AID 1224847; calls by dose curve; further: top concentration of the series differs between compounds; nearly all actives have a fitted effect of over 30% in size)
How it was run: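 Read-out: CellTiter-Glo luminescence, 30 min RT. Cells: wild-type CHO-K1, 1000/well, 10% FBS, plated overnight at 37C. Treatment: 15 concentrations, 3 hr, 37C, 0.76% DMSO.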

[16] = target: Nuclear receptor subfamily 1 group I member 3 (Homo sapiens) (UniProt Q14994); assay: qHTS assay to identify small molecule agonists of the constitutive androstane receptor (CAR) signaling pathway (AID 1224839);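 further: HepG2 cells stably carrying human CAR and a CYP2B6 luciferase reporter; series mostly up to about 92 µM; nearly all actives have a fitted effect of over 15% in size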
How it was run: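 In this screen, CAR-driven CYP2B6 promoter activity is measured by luminescence in HepG2-CYP2B6-hCAR cells after 24 h with test compounds and 0.75 uM PK11195 (final concentration).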

[17] = qHTS assay to identify small molecule agonists of the estrogen related receptor signaling pathway with the pleiotropic PPARgamma coactivator (PGC) from Tox21 10K library (AID 1224842); further: nearly all actives have a fitted effect of over 15% in size
How it was run: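 PGC/ERR reporter cell line, 2,000 cells per well, incubated 6 h at 37 C before 23 nL compound in DMSO was added. After 18 h at 37 C, One-Glo luminescence read following 30 min at room temperature.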

[18] = qHTS assay to identify small molecule agonists of the hypoxia (HIF-1) signaling pathway - cell viability counter screen (AID 1224844; calls by dose curve; further: nearly all actives have a fitted effect of over 50% in size)
How it was run: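 HRE-bla ME-180; 0.5% dFBS; cpd 17 h, 37C, 5% CO2; CellTiter-Glo lum., 30 min RT, post-FRET read, same wells.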

[19] = qHTS assay to identify small molecule antagonists of the estrogen related receptor (ERR) signaling pathway from Tox21 library (AID 1224848); further: nearly all actives have a fitted effect of over 50% in size
How it was run: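 Compounds dissolved in DMSO are pin-transferred onto ERR reporter cells (2,000 per well) that have settled for 6 h at 37 C. Plates then incubate 18 h at 37 C before ONE-Glo luciferase reagent and a luminescence read 30 min later.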
On the % scale 0 is the no-effect control and ±100 the full control effect.

Chain of Nuclear receptor subfamily 1 group I member 3 (Homo sapiens) (Q14994 whole entry, looked up): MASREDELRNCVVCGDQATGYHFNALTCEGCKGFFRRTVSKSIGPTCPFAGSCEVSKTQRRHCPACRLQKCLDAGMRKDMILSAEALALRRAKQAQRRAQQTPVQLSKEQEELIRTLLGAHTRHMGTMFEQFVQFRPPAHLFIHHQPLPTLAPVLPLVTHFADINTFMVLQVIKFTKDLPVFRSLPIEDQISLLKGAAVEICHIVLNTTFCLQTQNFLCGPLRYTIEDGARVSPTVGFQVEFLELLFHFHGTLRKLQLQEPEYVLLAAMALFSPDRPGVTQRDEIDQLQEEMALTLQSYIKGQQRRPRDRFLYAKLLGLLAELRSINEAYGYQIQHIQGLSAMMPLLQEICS
Chain of Retinoic acid receptor RXR-alpha (Homo sapiens) (P19793 whole entry, looked up): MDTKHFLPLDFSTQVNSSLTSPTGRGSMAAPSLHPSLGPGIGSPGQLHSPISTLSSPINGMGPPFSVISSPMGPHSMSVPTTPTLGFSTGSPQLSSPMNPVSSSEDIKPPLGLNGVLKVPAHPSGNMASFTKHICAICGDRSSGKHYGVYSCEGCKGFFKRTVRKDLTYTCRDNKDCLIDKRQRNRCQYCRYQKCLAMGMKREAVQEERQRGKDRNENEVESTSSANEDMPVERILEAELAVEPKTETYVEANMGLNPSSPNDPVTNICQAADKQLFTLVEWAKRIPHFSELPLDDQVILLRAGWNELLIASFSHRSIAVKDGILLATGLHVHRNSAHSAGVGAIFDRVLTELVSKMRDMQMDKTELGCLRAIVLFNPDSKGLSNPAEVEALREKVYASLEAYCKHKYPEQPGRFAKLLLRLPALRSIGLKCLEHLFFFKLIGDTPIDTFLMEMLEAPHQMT
Chain of Thyrotropin receptor (Homo sapiens) (P16473 whole entry, looked up): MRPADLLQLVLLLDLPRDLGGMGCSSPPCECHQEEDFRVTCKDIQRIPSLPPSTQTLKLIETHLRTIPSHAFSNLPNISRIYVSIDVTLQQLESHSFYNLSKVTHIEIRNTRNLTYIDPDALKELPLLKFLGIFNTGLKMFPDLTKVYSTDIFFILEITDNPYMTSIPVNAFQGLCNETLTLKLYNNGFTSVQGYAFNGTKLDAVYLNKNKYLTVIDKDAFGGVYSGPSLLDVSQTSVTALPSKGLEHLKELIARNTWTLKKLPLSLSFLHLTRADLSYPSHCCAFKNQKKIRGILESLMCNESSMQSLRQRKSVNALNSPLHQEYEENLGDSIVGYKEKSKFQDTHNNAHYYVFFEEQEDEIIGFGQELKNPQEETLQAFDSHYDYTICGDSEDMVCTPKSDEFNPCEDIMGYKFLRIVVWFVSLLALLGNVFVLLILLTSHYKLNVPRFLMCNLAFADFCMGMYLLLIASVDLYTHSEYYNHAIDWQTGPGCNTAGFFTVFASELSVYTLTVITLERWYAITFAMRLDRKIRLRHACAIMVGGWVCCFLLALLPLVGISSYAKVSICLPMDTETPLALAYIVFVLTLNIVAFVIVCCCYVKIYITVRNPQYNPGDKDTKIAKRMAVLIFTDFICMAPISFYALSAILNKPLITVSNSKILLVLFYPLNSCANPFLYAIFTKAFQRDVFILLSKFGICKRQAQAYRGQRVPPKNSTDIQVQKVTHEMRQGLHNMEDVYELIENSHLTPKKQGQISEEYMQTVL
Chain of Luciferin 4-monooxygenase (Photinus pyralis) (P08659 whole entry, looked up): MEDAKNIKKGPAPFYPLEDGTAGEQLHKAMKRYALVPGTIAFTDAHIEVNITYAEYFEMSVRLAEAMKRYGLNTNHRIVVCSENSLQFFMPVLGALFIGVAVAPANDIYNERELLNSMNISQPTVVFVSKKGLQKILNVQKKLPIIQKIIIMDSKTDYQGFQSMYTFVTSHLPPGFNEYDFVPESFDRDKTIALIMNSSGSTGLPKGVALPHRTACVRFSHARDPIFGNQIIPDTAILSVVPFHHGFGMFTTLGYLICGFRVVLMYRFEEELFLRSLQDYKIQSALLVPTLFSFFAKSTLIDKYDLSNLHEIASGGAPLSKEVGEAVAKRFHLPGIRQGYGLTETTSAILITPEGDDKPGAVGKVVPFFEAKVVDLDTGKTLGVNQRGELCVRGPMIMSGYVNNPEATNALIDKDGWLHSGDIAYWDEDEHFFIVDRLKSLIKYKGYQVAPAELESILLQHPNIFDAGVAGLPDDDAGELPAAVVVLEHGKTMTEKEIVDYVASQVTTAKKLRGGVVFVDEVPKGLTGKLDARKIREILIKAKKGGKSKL

CCC/C=C(\C=O)CC
inactive: Potency [1] | outcome [2] | outcome [3] | outcome [4] | Potency [5] | outcome [6] | Potency [7] | outcome [8] | outcome [9] | Potency [10] | outcome [11] | outcome [12] | outcome [13] | outcome [14] | outcome [15]

COc1nc(N)nc2nc[nH]c12
inactive: Potency [1] | outcome [2] | outcome [3] | outcome [4] | Potency [5] | outcome [6] | outcome [8] | outcome [9] | Potency [10] | Potency [16] | outcome [11] | outcome [17] | outcome [12] | outcome [18] | outcome [13] | outcome [14] | outcome [15] | Potency [19]

CC1(C)O[C@H]2CC(=O)OC[C@]23[C@H]2CC[C@@]4(C)[C@H](c5ccoc5)OC(=O)[C@H]5O[C@]54[C@]2(C)C(=O)C[C@@H]13
inactive: Potency [1] | outcome [2] | outcome [3] | outcome [4] | Potency [5] | outcome [6] | Potency [7] | outcome [8] | outcome [9] | Potency [16] | outcome [11] | outcome [12] | outcome [18] | outcome [13] | outcome [14] | outcome [15]

O=C(CCCl)NCCc1ccccc1
inactive: Potency [1] | outcome [2] | outcome [3] | outcome [4] | Potency [5] | outcome [6] | Potency [7] | outcome [8] | Potency [10] | Potency [16] | outcome [11] | outcome [12] | outcome [18] | outcome [13] | outcome [14] | outcome [15]

C/C(CC(C)C)=N\O
inactive: Potency [1] | outcome [2] | outcome [3] | outcome [4] | Potency [5] | outcome [6] | Potency [7] | outcome [8] | outcome [9] | Potency [10] | Potency [16] | outcome [11] | outcome [12] | outcome [13] | outcome [14] | outcome [15]

COC(=O)/C=C\C(=O)O
inactive: Potency [1] | outcome [2] | outcome [3] | outcome [4] | Potency [5] | outcome [6] | Potency [7] | outcome [8] | Potency [10] | Potency [16] | outcome [11] | outcome [12] | outcome [18] | outcome [13] | outcome [14] | outcome [15]

CCC(=O)c1c(O)cc(O)cc1O
inactive: Potency [1] | outcome [2] | outcome [3] | outcome [4] | Potency [5] | outcome [6] | Potency [7] | outcome [8] | outcome [9] | Potency [16] | outcome [11] | outcome [17] | outcome [12] | outcome [18] | outcome [13] | outcome [14] | outcome [15]

CC(C)C1OCCN1CCOC(=O)NCCCCCCNC(=O)OCCN1CCOC1C(C)C (configuration not stated)
inactive: Potency [1] | outcome [2] | outcome [3] | outcome [4] | Potency [5] | outcome [6] | outcome [8] | outcome [9] | Potency [10] | Potency [16] | outcome [11] | outcome [12] | outcome [18] | outcome [13] | outcome [14] | outcome [15]

CCC(=O)Oc1ccc2c(c1)CC[C@@H]1[C@@H]2CC[C@@]2(C)[C@H]1C[C@@H](OC(=O)CC)[C@@H]2OC(=O)CC
inactive: Potency [1] | outcome [2] | outcome [3] | outcome [4] | Potency [5] | outcome [6] | Potency [7] | outcome [8] | outcome [9] | Potency [10] | outcome [11] | outcome [12] | outcome [18] | outcome [13] | outcome [14] | outcome [15]

CCCCCC(C)O (configuration not stated)
inactive: Potency [1] | outcome [2] | outcome [3] | outcome [4] | Potency [5] | outcome [6] | outcome [8] | outcome [9] | Potency [16] | outcome [11] | outcome [12] | outcome [18] | outcome [13] | outcome [14] | outcome [15]

C=CCCCCCCCCC(=O)OCCCC
inactive: Potency [1] | outcome [2] | outcome [3] | outcome [4] | Potency [5] | Potency [7] | outcome [8] | outcome [9] | Potency [10] | outcome [11] | outcome [12] | outcome [18] | outcome [13] | outcome [14] | outcome [15]

CN1C[C@@H]2C[C@H]1CN2c1cc2c(cc1F)c(=O)c(C(=O)O)cn2C1CC1
inactive: activation [1] 12.3% [at 15.8 µM] | activity change, negative = cytotoxicity [2] 0.369% [at 15.8 µM] | activity change, negative = cytotoxicity [3] -0.0754% [at 19 µM] | activity, negative = inhibition [4] 0.455% [at 19 µM] | viability change, negative = cytotoxic [6] 5.48% [at 19 µM] | activity change, negative = inhibition [7] 0.0867% [at 23.6 µM] | viability change, negative = cytotoxic [8] -2.13% [at 19 µM] | activity change, negative = cytotoxicity [9] -13.4% [at 19 µM] | activity, negative = inhibition [10] -6.55% [at 19 µM] | activation [16] -4.55% [at 19 µM] | viability change, negative = cytotoxic [11] 6.5% [at 19 µM] | activation [12] 1.11% [at 19 µM] | activity change, negative = cytotoxicity [18] 12.6% [at 15.8 µM] | activation (H2AX phosphorylation) [13] -0.432% [at 31.6 µM] | activation [14] -0.622% [at 15.8 µM] | activity change, negative = cytotoxicity [15] 4.25% [at 31.6 µM]

O=C(Cl)c1ccccc1[N+](=O)[O-]
inactive: Potency [1] | outcome [2] | outcome [3] | outcome [4] | Potency [5] | outcome [6] | outcome [8] | outcome [9] | Potency [16] | outcome [11] | outcome [12] | outcome [18] | outcome [13] | outcome [14] | outcome [15]
